# “And” between values parts separate entries of the source, which are not always exact repeats. Identical values can stand only once. The whole screen tested about 5,500 compounds, of which about 2,000 (36%) were called active. Inconclusive results (about 18%) are left out. The list shows a part of the results. Unmarked numbers belong to inactive results. No stated cut-off is given here; in the data, active means normalized growth mostly below about 0.91 (no sharp cut-off); inconclusive means no clear call, values can overlap the other calls; inactive means mostly above about 0.92.
# Experiment: chemical genetic growth profiling, strain panel (AID 1159580);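 further: tested at 20 µM; growth read once vehicle control cultures reached saturation at 30 °C; 1 = growth at the plate median or of vehicle wells; lower values mean less growth of the strain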
# Details: growth OD
structure (smiles),measurement,setting,value
Cn1c(=O)[nH]c2ncn(C)c2c1=O,normalized growth,"S. cerevisiae deletion strains, locus YJR043C, strain POL32, active compounds read low",1.02
same,normalized growth,"S. cerevisiae deletion strains, locus YJR075W, strain HOC1, active compounds read low",1.01 and 1
same,normalized growth,"S. cerevisiae deletion strains, locus YKL009W, strain mrt4, active compounds read low",1.03
same,normalized growth,"S. cerevisiae deletion strains, locus YKL068W, active compounds read low",0.988
same,normalized growth,"S. cerevisiae deletion strains, locus YKL085W, strain MDH1 (second series), active compounds read low",0.993
same,normalized growth,"S. cerevisiae deletion strains, locus YKL085W, strain MDH1, active compounds read low",0.993
same,normalized growth,"S. cerevisiae deletion strains, locus YKL160W, strain elf1, active compounds read low",1.02
same,normalized growth,"S. cerevisiae deletion strains, locus YKL190W, strain CNB1, active compounds read low",1.01
same,normalized growth,"S. cerevisiae deletion strains, locus YKR001C, strain vps1, active compounds read low",0.997
same,normalized growth,"S. cerevisiae deletion strains, locus YKR026C, strain gcn3, active compounds read low",0.964
same,normalized growth,"S. cerevisiae deletion strains, locus YKR091W, strain srl3, active compounds read low",0.98
same,normalized growth,"S. cerevisiae deletion strains, locus YLL001W, strain dnm1, active compounds read low",0.988
same,normalized growth,"S. cerevisiae deletion strains, locus YLL026W, active compounds read low",0.989
same,normalized growth,"S. cerevisiae deletion strains, locus YLL041C, strain sdh2, active compounds read low",0.978
same,normalized growth,"S. cerevisiae deletion strains, locus YLR027C, strain aat2, active compounds read low",1
same,normalized growth,"S. cerevisiae deletion strains, locus YLR039C, strain RIC1, active compounds read low",1.02
same,normalized growth,"S. cerevisiae deletion strains, locus YLR058C, strain SHM2, active compounds read low",1.01
same,normalized growth,"S. cerevisiae deletion strains, locus YLR102C, strain apc9, active compounds read low",0.995
same,normalized growth,"S. cerevisiae deletion strains, locus YLR221C, strain rsa3, active compounds read low",0.943
same,normalized growth,"S. cerevisiae deletion strains, locus YLR258W, strain gsy2, active compounds read low",0.993
same,normalized growth,"S. cerevisiae deletion strains, locus YLR262C, strain YPT6 (second series), active compounds read low",0.983
same,normalized growth,"S. cerevisiae deletion strains, locus YLR262C, strain YPT6, active compounds read low",1.03
same,normalized growth,"S. cerevisiae deletion strains, locus YLR268W, strain sec22, active compounds read low",0.988
same,normalized growth,"S. cerevisiae deletion strains, locus YLR320W, strain mms22, active compounds read low",0.97
same,normalized growth,"S. cerevisiae deletion strains, locus YLR330W, strain CHS5, active compounds read low",1.01
same,normalized growth,"S. cerevisiae deletion strains, locus YLR342W, strain FKS1 (second series), active compounds read low",1.03
same,normalized growth,"S. cerevisiae deletion strains, locus YLR342W, strain FKS1, active compounds read low",0.975
same,normalized growth,"S. cerevisiae deletion strains, locus YLR357W, strain rsc2, active compounds read low",0.97
same,normalized growth,"S. cerevisiae deletion strains, locus YLR370C, strain arc18, active compounds read low",0.966
same,normalized growth,"S. cerevisiae deletion strains, locus YLR371W, strain rom2, active compounds read low",0.986
same,normalized growth,"S. cerevisiae deletion strains, locus YLR384C, strain iki3, active compounds read low",0.97
same,normalized growth,"S. cerevisiae deletion strains, locus YLR418C, strain cdc73, active compounds read low",1
same,normalized growth,"S. cerevisiae deletion strains, locus YML016C, strain PPZ1, active compounds read low",1.01
same,normalized growth,"S. cerevisiae deletion strains, locus YML032C, strain rad52, active compounds read low",0.995
same,normalized growth,"S. cerevisiae deletion strains, locus YML120C, strain ndi1, active compounds read low",0.995
same,normalized growth,"S. cerevisiae deletion strains, locus YML124C, strain tub3, active compounds read low",0.993
same,normalized growth,"S. cerevisiae deletion strains, locus YMR058W, strain fet3, active compounds read low",0.981
same,normalized growth,"S. cerevisiae deletion strains, locus YMR078C, strain ctf18, active compounds read low",0.984
same,normalized growth,"S. cerevisiae deletion strains, locus YMR125W, strain sto1, active compounds read low",0.987
same,normalized growth,"S. cerevisiae deletion strains, locus YMR129W, active compounds read low",0.984
same,normalized growth,"S. cerevisiae deletion strains, locus YMR205C, strain PFK2, active compounds read low",0.995
same,normalized growth,"S. cerevisiae deletion strains, locus YMR223W, strain ubp8, active compounds read low",1.01
same,normalized growth,"S. cerevisiae deletion strains, locus YMR231W, strain pep5, active compounds read low",0.961
same,normalized growth,"S. cerevisiae deletion strains, locus YMR263W, strain SAP30, active compounds read low",1.01 and 0.996
same,normalized growth,"S. cerevisiae deletion strains, locus YMR307W, strain GAS1, active compounds read low",1.06 and 0.981
same,normalized growth,"S. cerevisiae deletion strains, locus YNL067W, strain RPL9B, active compounds read low",1.01
same,normalized growth,"S. cerevisiae deletion strains, locus YNL071W, strain lat1, active compounds read low",0.974
same,normalized growth,"S. cerevisiae deletion strains, locus YNL128W, strain TEP1, active compounds read low",1.02
same,normalized growth,"S. cerevisiae deletion strains, locus YNL153C, strain GIM3, active compounds read low",1.01 and 0.984
same,normalized growth,"S. cerevisiae deletion strains, locus YNL175C, strain NOP13, active compounds read low",0.997
same,normalized growth,"S. cerevisiae deletion strains, locus YNL197C, strain WHI3, active compounds read low",0.995
same,normalized growth,"S. cerevisiae deletion strains, locus YNL209W, strain ssb2, active compounds read low",0.99
same,normalized growth,"S. cerevisiae deletion strains, locus YNL224C, strain SQS1, active compounds read low",0.99
same,normalized growth,"S. cerevisiae deletion strains, locus YNL233W, strain BNI4, active compounds read low",1.01
same,normalized growth,"S. cerevisiae deletion strains, locus YNL248C, strain rpa49, active compounds read low",0.874 (active)
same,normalized growth,"S. cerevisiae deletion strains, locus YNL250W, strain rad50, active compounds read low",0.994
same,normalized growth,"S. cerevisiae deletion strains, locus YNL271C, strain bni1, active compounds read low",0.993
same,normalized growth,"S. cerevisiae deletion strains, locus YNL298W, strain CLA4, active compounds read low",1
same,normalized growth,"S. cerevisiae deletion strains, locus YNL307C, strain MCK1, active compounds read low",1.01
same,normalized growth,"S. cerevisiae deletion strains, locus YNL322C, strain KRE1 (second series), active compounds read low",0.989
same,normalized growth,"S. cerevisiae deletion strains, locus YNL322C, strain KRE1, active compounds read low",1 and 1.01
same,normalized growth,"S. cerevisiae deletion strains, locus YNR049C, strain mso1, active compounds read low",0.974
same,normalized growth,"S. cerevisiae deletion strains, locus YNR052C, strain pop2, active compounds read low",0.992
same,normalized growth,"S. cerevisiae deletion strains, locus YOL006C, strain TOP1, active compounds read low",1.04
same,normalized growth,"S. cerevisiae deletion strains, locus YOL012C, strain htz1",0.946
same,normalized growth,"S. cerevisiae deletion strains, locus YOL147C, strain pex11, active compounds read low",0.988
same,normalized growth,"S. cerevisiae deletion strains, locus YOR001W, strain rrp6, active compounds read low",0.925
same,normalized growth,"S. cerevisiae deletion strains, locus YOR061W, strain CKA2, active compounds read low",1.01
same,normalized growth,"S. cerevisiae deletion strains, locus YOR069W, strain VPS5, active compounds read low",1.01
same,normalized growth,"S. cerevisiae deletion strains, locus YOR070C, strain gyp1, active compounds read low",0.985
same,normalized growth,"S. cerevisiae deletion strains, locus YOR080W, strain dia2, active compounds read low",0.977
same,normalized growth,"S. cerevisiae deletion strains, locus YOR083W, strain WHI5 (second series), active compounds read low",1.02
same,normalized growth,"S. cerevisiae deletion strains, locus YOR083W, strain WHI5, active compounds read low",1.03
same,normalized growth,"S. cerevisiae deletion strains, locus YOR106W, strain vam3, active compounds read low",1.01
same,normalized growth,"S. cerevisiae deletion strains, locus YOR136W, strain idh2, active compounds read low",0.995
same,normalized growth,"S. cerevisiae deletion strains, locus YOR144C, strain elg1, active compounds read low",0.98
same,normalized growth,"S. cerevisiae deletion strains, locus YOR184W, strain ser1, active compounds read low",0.991
same,normalized growth,"S. cerevisiae deletion strains, locus YOR265W, strain rbl2, active compounds read low",0.974
same,normalized growth,"S. cerevisiae deletion strains, locus YOR270C, strain vph1, active compounds read low",0.971
same,normalized growth,"S. cerevisiae deletion strains, locus YOR290C, strain snf2, active compounds read low",1.01
same,normalized growth,"S. cerevisiae deletion strains, locus YOR316C, strain cot1, active compounds read low",0.987
same,normalized growth,"S. cerevisiae deletion strains, locus YPL051W, strain arl3, active compounds read low",0.982
same,normalized growth,"S. cerevisiae deletion strains, locus YPL055C, strain LGE1, active compounds read low",1.04
same,normalized growth,"S. cerevisiae deletion strains, locus YPL078C, strain atp4, active compounds read low",1.01
same,normalized growth,"S. cerevisiae deletion strains, locus YPL106C, strain sse1, active compounds read low",0.984
same,normalized growth,"S. cerevisiae deletion strains, locus YPL240C, strain hsp82, active compounds read low",0.971
same,normalized growth,"S. cerevisiae deletion strains, locus YPL241C, strain CIN2, active compounds read low",1.01
same,normalized growth,"S. cerevisiae deletion strains, locus YPR119W, strain clb2, active compounds read low",0.983
same,normalized growth,"S. cerevisiae deletion strains, locus YPR141C, strain kar3, active compounds read low",0.987
same,normalized growth,"S. cerevisiae deletion strains, locus YPR163C, strain tif3, active compounds read low",0.977
same,normalized growth,"S. cerevisiae deletion strains, locus YPR167C, strain met16, active compounds read low",0.994
same,normalized growth,"S. cerevisiae deletion strains, strain wtn01, active compounds read low",0.992
same,normalized growth,"S. cerevisiae strains, strain wild type, active compounds read low",1
